Consider 14 molecules from PubChem BioAssay.

The test system of test [1] is Wnt5a (protein binding on small-molecule microarray). The test is described as follows: Wnt5a binders on small-molecule microarray, primary screen, biophysical, 635/667 nm fluorescence (AID 1142).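 Further: fluorescence read at 667 nm with signal to noise per printed feature.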 To be noted: 635 nm fluorescence, higher = more signal.
The nature of test [2]: cell viability in Huh7 cells, primary screen, cytotoxicity control for HCV replication inhibitor project, CellTiter-Glo luminescence, basal, 48 h (AID 1143).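 Further: Huh7 hepatoma cells carrying a hepatitis C replication reporter with no stimulus; test concentration not given here.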 To be noted: Huh7 HCV replicon, higher = more signal, called active from +8 up or from −8 down. In general terms: Cellular ATP, detected with luciferase, serves as a proxy for viable cell number.
Test [3] can be described thus: P. aeruginosa biofilm formation inhibitors, primary screen, PAO1 strain, BacTiter-Glo luminescence, LB-PBS (AID 1144). To be noted: 12 h, higher = more signal.
Test [4] can be described thus: CREB reporter modulators without forskolin, primary screen, cell-based, PC12, CRE-LacZ reporter, unstimulated (AID 1145). As to conditions: no forskolin, luminescence, 4.5 h, higher = more signal, called active from +8 up or from −8 down.
Test [5] can be described thus: CREB reporter modulators under forskolin, primary screen, cell-based, PC12, CRE-LacZ reporter, forskolin-stimulated (AID 1146).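 Further: PC12 cells with 6xCRE LacZ reporter stimulated by forskolin 10 µM; beta-galactosidase reporter signal reflecting CREB driven transcription.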 As to conditions: luminescence, 4.5 h, higher = more signal, called active from +8 up or from −8 down.
Test [6] has as its target Streptavidin (Streptomyces avidinii) (UniProt P22629). In words: streptavidin binders on small-molecule microarray, primary screen, artefact control for SMM compound annotation, biophysical, 635/667 nm fluorescence (AID 1147).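 Further: signal reflects streptavidin binding to arrayed compounds as a control protein.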 To be noted: streptavidin binding, higher = more signal.
Test [7] is described as follows: small-molecule binders of probe aInhba, primary screen, biochemical, small-molecule microarray, 635/667 nm fluorescence (AID 1148).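 Further: score merges 667nm spot fluorescence with signal-to-noise for antibody binding to printed compounds.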 To be noted: higher = more signal.
Test [8] addresses Torsin-1A (Homo sapiens) (UniProt O14656). The test is described as follows: torsin A binders from cell lysate, primary screen, small-molecule microarray, wild-type, 635/667 nm (AID 1149). As to conditions: COS7 hTOR1A-WT lysate, 635 nm fluorescence, higher = more signal.
For test [9] the target is unchanged. The test is described as follows: small-molecule binders of mutant TOR1A in lysate, primary screen, cell lysate, small-molecule microarray, COS7 lysate, 635/667 nm fluorescence (AID 1150).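 Further: score pools 667 nm emission and signal to noise measuring lysate protein binding.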 As to conditions: COS7 hTOR1A mutant lysate, 635 nm fluorescence, higher = more signal.
Test [10] relates to Sonic hedgehog protein (Shh). The test is described as follows: small-molecule binders of Shh protein, primary screen, biochemical, small-molecule microarray, 635/667 nm fluorescence (AID 1151).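 Further: Shh protein binding to compounds spotted on small-molecule microarray slides; score combines spot fluorescence intensity with signal-to-noise across triplicate slides.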 As to conditions: small-molecule microarray binding, 635 nm fluorescence; higher = more signal.

Each structure is given as a SMILES string. Calls of active or inactive are those of the source. Unless noted, how the calls were made is not given here.

Chain of Torsin-1A (Homo sapiens) (O14656 whole entry, looked up): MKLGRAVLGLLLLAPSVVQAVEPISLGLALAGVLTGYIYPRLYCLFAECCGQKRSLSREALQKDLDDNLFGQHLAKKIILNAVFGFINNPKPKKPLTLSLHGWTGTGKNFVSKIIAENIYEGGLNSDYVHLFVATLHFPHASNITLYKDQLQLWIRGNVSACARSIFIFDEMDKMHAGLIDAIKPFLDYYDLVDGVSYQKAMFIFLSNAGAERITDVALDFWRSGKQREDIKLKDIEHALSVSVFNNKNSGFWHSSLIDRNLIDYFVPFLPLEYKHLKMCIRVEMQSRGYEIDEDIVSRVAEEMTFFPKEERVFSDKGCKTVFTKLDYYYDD
Chain of Streptavidin (Streptomyces avidinii) (P22629 whole entry, looked up): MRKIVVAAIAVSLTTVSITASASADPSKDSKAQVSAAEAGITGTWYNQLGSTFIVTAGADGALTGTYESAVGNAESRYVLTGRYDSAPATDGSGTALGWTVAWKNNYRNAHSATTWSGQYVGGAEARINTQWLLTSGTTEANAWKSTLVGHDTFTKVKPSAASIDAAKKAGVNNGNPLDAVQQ

For `O=C1C2C=CC(C(O)c3ccc(-c4ccccc4)s3)N(n3cnnc3)C2C(=O)N1Cc1ccccc1` (stereo not given), the composite z-score in test [1] is -0.18; in test [6] it was -0.116; in test [7] it was -0.0087; with Torsin-1A (Homo sapiens) [8] it was -0.412; with Torsin-1A (Homo sapiens) [9], -0.468; in test [10] it was -0.683. The z-score in test [2] was -0.291 (inactive); in test [3], -0.669 (inactive); in test [4], 0.481 (inactive); in test [5] it was 0.288 (inactive).

As to `Cc1ccc(S[C@]2(C(=O)NCC(C)C)CC(=O)N(Cc3ccccc3)[C@@H]2c2ccc(CO)cc2I)cc1`, the composite z-score stood at 0.185 in test [1]; 0.176 in test [6]; 0.0422 in [7]; 0.298 in the test with Torsin-1A (Homo sapiens) [8]; 0.835 in the test with Torsin-1A (Homo sapiens) [9]; 2.21 in [10]. Moreover, the z-score in test [2] is -2.48 (inactive); in test [3], 0.229 (inactive); in test [4], 0.856 (inactive); in test [5] it was 1.27 (inactive).

Consider `Cc1ccc(F)cc1S(=O)(=O)N[C@@H]1CCN(Cc2ccc(-c3ccccc3)cc2)C1`, for which the composite z-score in test [1] was 0.116; in test [6] it was -0.164; in test [7], -0.128; in the test with Torsin-1A (Homo sapiens) [8], 0.606; with Torsin-1A (Homo sapiens) [9] it was 0.743; in test [10], 0.98. Also, the z-score was -6.41 (inactive) in [2], 0.00325 (inactive) in test [3], 6.48 (inactive) in [4] and 0.959 (inactive) in test [5].

For the molecule `O=C/C=C/c1ccc(Cl)cc1`, the composite z-score is 0.268 in [1]; -0.359 in test [6]; -0.179 in test [7]; -1.01 with Torsin-1A (Homo sapiens) [8]; -0.786 in the test with Torsin-1A (Homo sapiens) [9]; -0.823 in test [10]. Further, the z-score in test [2] is -2.45 (inactive); in [3], -0.421 (inactive); in [4], -0.258 (inactive); in [5], 0.716 (inactive).

For `C[C@H]1NC(=O)[C@H](Cc2ccccc2)NC(=O)[C@@]23C(=O)N[C@@H](Cc4ccccc4)C2[C@H](C)[C@@]2(C)O[C@H]2C3/C=C/C/C=C\CNC1=O` (stereo not given in full), the composite z-score in [1] is -0.182; in test [6], -0.496; in test [7], -0.179; with Torsin-1A (Homo sapiens) [8], -0.477; in the test with Torsin-1A (Homo sapiens) [9] it was -0.402; in test [10], 0.249. Besides, the z-score in test [2] is -0.679 (inactive); in [3] it was 0.615 (inactive); in test [4], 2.67 (inactive); in test [5], -0.522 (inactive).

In the case of `COc1ccc(NN2C(C(O)c3ccc(OC)c(OCc4ccccc4)c3)C=CC3C(=O)N(C4CCCCC4)C(=O)C32)cc1` (stereo not given), the composite z-score in test [1] is 0.285; in test [6], 1.19; in [7], 0.0769; with Torsin-1A (Homo sapiens) [8], -0.196; in the test with Torsin-1A (Homo sapiens) [9] it was 0.185; in test [10] it was -0.504. In addition, the z-score in [2] was -2.17 (inactive); in test [3], -1.73 (inactive); in test [4] it was -0.322 (inactive); in test [5], 0.693 (inactive).

Turning to `COC(=O)C(CC#Cc1ccc2c(c1)[C@]1(C(=O)N2)[C@H](c2ccc(OCCO)cc2)N2[C@H](c3ccccc3)[C@H](c3ccccc3)OC(=O)[C@H]2[C@@H]1C(=O)NC[C@H](O)c1ccccc1)C(=O)OC`, the composite z-score amounted to 0.593 in test [1]; 0.472 in test [6]; 0.0442 in test [7]; 0.413 in the test with Torsin-1A (Homo sapiens) [8]; 0.532 with Torsin-1A (Homo sapiens) [9]; 1.4 in test [10]. Besides, the z-score was -1.17 (inactive) in [2], -0.923 (inactive) in [3], 0.0384 (inactive) in test [4] and -0.926 (inactive) in test [5].

Consider `CCOC(=O)C[C@H]1[C@H](OC(=O)c2ccccc2-c2ccccc2)[C@@H](NC(=O)c2ccc3ccccc3c2)c2cc(OCCCO)ccc2N1C(=O)c1ccc2ccccc2n1`, for which the composite z-score in test [1] is 0.0952; in test [6], 0.162; in test [7] it was -0.0087; with Torsin-1A (Homo sapiens) [8] it was 0.335; in the test with Torsin-1A (Homo sapiens) [9] it was 0.0486; in test [10] it was 0.575. For the same molecule, the z-score is 0.0364 (inactive) in test [2], -0.756 (inactive) in test [3], 0.311 (inactive) in [4] and 0.429 (inactive) in [5].

Turning to `CCOC(=O)C1=C[C@@H](CC)N(S(=O)(=O)c2ccc(C)cc2)[C@H]1c1ccccc1`, the composite z-score in [1] came out at 0.214; in [6] it was 1.09; in test [7] it was 0.226; with Torsin-1A (Homo sapiens) [8], 0.391; with Torsin-1A (Homo sapiens) [9] it was 0.637; in test [10] it was 0.0552. Further, the z-score in test [2] was -3.47 (inactive); in test [3] it was -0.0903 (inactive); in test [4], 0.22 (inactive); in test [5] it was -0.55 (inactive).

On to `[N-]=[N+]=NCc1ccccc1C[C@@]1(C(=O)N2CCOCC2)N=C(c2ccc(OCCCO)cc2)O[C@@H]1c1ccccc1CN=[N+]=[N-]`, for which the composite z-score is 1.44 in test [1]; 1.56 in [6]; 0.985 in test [7]; 0.375 with Torsin-1A (Homo sapiens) [8]; 0.193 with Torsin-1A (Homo sapiens) [9]; 0.704 in test [10]. In addition, the z-score in [2] is -3.44 (inactive); in [3], -1.02 (inactive); in test [4], 1.7 (inactive); in test [5] it was -0.0755 (inactive).

`O=c1cccc(CCc2ccccc2)o1`: the composite z-score in test [1] was -0.187; in [6], -0.0374; in test [7], 0.0357; with Torsin-1A (Homo sapiens) [8], -0.221; with Torsin-1A (Homo sapiens) [9], -0.15; in test [10] it was 0.943. Also, the z-score in test [2] was -0.908 (inactive); in test [3], 0.624 (inactive); in test [4], 1.08 (inactive); in [5], 1.03 (inactive).

Turning to `COC(=O)c1ccc(C(O)C2C=CC3C(=O)N(c4ccccc4)C(=O)C3N2Nc2ccc(C#N)cc2)o1` (stereo not given), the composite z-score in test [1] was 0.304; in test [6], 0.337; in test [7], -0.0901; in the test with Torsin-1A (Homo sapiens) [8], 0.928; with Torsin-1A (Homo sapiens) [9], 0.0721; in test [10], -0.0224. Also, the z-score in test [2] is 1.07 (inactive); in test [3], -1.05 (inactive); in test [4], 1.4 (inactive); in test [5], -0.22 (inactive).

For the molecule `CN1C(=O)C2C=CC(C(O)c3ccccn3)N(Nc3ccccc3)C2C1=O` (stereo not given), the composite z-score is -0.0522 in test [1]; 0.324 in test [6]; -0.0069 in test [7]; 0.884 with Torsin-1A (Homo sapiens) [8]; -0.179 with Torsin-1A (Homo sapiens) [9]; 0.207 in test [10]. Further, the z-score in test [2] is 0.901 (inactive); in test [3] it was -0.652 (inactive); in test [4], 0.0467 (inactive); in test [5], 0.4 (inactive).

`Cc1ccc(S[C@]2(C(=O)NC3CC3)CC(=O)N(C3CCCCC3)[C@@H]2c2ccc(CO)cc2I)cc1`: the composite z-score in test [1] is 0.136; in [6], 0.936; in [7], -0.0375; with Torsin-1A (Homo sapiens) [8], 0.254; in the test with Torsin-1A (Homo sapiens) [9] it was 0.582; in test [10], 1.77. Moreover, the z-score is -3.4 (inactive) in test [2], -0.128 (inactive) in test [3], 0.362 (inactive) in test [4] and 0.681 (inactive) in [5].
